Giardia FBPA inh: inhibitors of Giardia lamblia fructose-1,6-bisphosphate aldolase | actives 0.71% (n = 290,000) | AID 2451 | A8B2U2 | purified Giardia FBPA | Potency, µM (titrated, usually from 59.6 µM), for the others: at the highest dose activity, negative = inhibition, most hits filed as inhibitors; also: nearly all actives have a fitted effect of over 55% in size
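Giardia FBPA (40 nM reagent) was preincubated 10 min at RT with compound (up to 57.5 uM final), then substrate plus GAPDH/TPI/NAD/arsenate coupling system with diaphorase/resazurin was added; resorufin fluorescence (525/598 nm) was read after 20 min.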
AmpC no deterg: inhibitors of E. coli AmpC beta-lactamase without detergent; AmpC nitrocefin hydrolysis, absorbance 480 nm, 0.0001% Triton; Potency, µM (highest dose often 57.1 µM), for the others: top-dose activity change, negative = inhibition, most hits filed as inhibitors; actives 0.52% (n = 330,000); AID 485341;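 also: plate controls were no compound for no effect and no enzyme for full effect; nearly all actives have a fitted effect of over 20% in size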
Target sequence (P00811 whole entry, looked up): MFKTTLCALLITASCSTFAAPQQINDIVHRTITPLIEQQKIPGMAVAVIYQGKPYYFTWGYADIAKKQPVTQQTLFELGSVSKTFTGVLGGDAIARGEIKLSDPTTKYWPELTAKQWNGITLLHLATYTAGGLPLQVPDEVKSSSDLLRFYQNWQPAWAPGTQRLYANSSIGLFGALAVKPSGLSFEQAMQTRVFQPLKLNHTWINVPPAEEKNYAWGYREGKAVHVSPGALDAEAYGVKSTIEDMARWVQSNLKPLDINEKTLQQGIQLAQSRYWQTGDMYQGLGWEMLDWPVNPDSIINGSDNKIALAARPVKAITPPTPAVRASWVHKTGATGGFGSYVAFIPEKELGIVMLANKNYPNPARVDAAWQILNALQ
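AmpC (5.3 nM in the dispensed reagent) in 20 mM phosphate pH 7.0 with 0.01% (detergent screen) or 0.0001% Triton X-100 was preincubated with compounds for 15 min at room temperature. Nitrocefin was then added from an 800 uM solution, and hydrolysis was followed at 480 nm.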
Sm TGR block: blocks Schistosoma mansoni thioredoxin glutathione reductase; Potency, µM (doses to about 114 µM), for inactives: at the highest dose activity change, negative = inhibition, actives largely listed as inhibitors; actives 3% (n = 360,000); Q962Y6; purified TGR, DTNB reduction, TNB absorbance 405 nm; also: nearly all actives have a fitted effect of over 60% in size
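Kinetic colorimetric format: TGR-catalysed, NADPH-driven DTNB reduction monitored via TNB absorbance. Enzyme dispensed at 20 nM; compound exposure 15 min at room temperature before reaction start.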
AmpC detergent: AmpC beta-lactamase inhibition with detergent present. actives 0.041% (n = 370,000). P00811. AmpC hydrolysis of nitrocefin, absorbance 480 nm, 0.01% Triton. Potency, µM (highest dose often 114 µM), for inactives: at the top dose activity change, negative = inhibition, most hits filed as inhibitors;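 also: 0% = no-compound wells and -100% = no-enzyme wells; nearly all actives have a fitted effect of over 25% in size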
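AmpC (5.3 nM in the dispensed reagent) in 20 mM phosphate pH 7.0 with 0.01% (detergent screen) or 0.0001% Triton X-100 was preincubated with compounds for 15 min at room temperature. Nitrocefin was then added from an 800 uM solution, and hydrolysis was followed at 480 nm.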
RE007 growth inh: less growth of the S. pombe RE007 Vpr strain; S. pombe RE007 Vpr strain, BacTiter-Glo ATP luminescence, 24 h; Potency, µM (series often up to 92.2 µM), without a hit: top-dose activity change, negative = less growth, hits mostly inhibitors; actives 0.21% (n = 360,000); active = well fitted falling curve with a large enough effect; inconclusive = small, poorly fitted or top-dose-only effect; inactive = no such curve, though single readings can be large or run the other way; also: nearly all actives have a fitted effect of over 50% in size
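Fission yeast strain RE007, carrying one chromosomally integrated HIV-1 vpr copy, was seeded at OD 0.01 in PMG+AL medium with 23 nL pinned compound. After 24 h at 30 °C and 99% humidity, viability was read by BacTiter-Glo luminescence.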
* hit, by the source's call; [ ] = remark or other dose. In the library only some 3.4% were active in any assay of this set; here they are far more common. Unless noted, calls follow the shape of the dose curve; as a rule, active = well fitted curve in the direction sought with a large enough effect; inconclusive = small, poorly fitted or top-dose-only effect, or another doubt; inactive = no such curve, though single readings can be large; an effect the other way counts as inactive or inconclusive. Unless noted, % is scaled to controls: 0 for no effect and ±100 for the full control effect; potency is read from the fitted curve at half-maximal effect.

Results for CC(=O)N(c1ccc2oc(=O)sc2c1)S(=O)(=O)c1ccc(C(=O)O)cc1 ?
Giardia FBPA inh: -12%; AmpC no deterg: -36%; Sm TGR block: -3%; AmpC detergent: inconclusive; RE007 growth inh: 20%

What do the screens show for `Cc1ccc(S(=O)(=O)NCC(=O)NCC(=O)NC(C)c2ccccc2Br)cc1C` (centres undefined)?
Giardia FBPA inh: -3%; AmpC no deterg: 93%; Sm TGR block: 1%; AmpC detergent: -1%; RE007 growth inh: -4%

How did COc1cccc2c1CCC1=CC(=O)CCC12C (centres undefined) do in these assays?
RE007 growth inh: 12%

How did CCOc1ccc(NC(=O)N2CCN(Cc3cc(=O)n4nc(-c5ccc(OC)cc5)sc4n3)CC2)cc1 do in these assays?
Sm TGR block: -2%; AmpC detergent: -8%

What do the screens show for `Cc1ccccc1C(=O)Nc1nnc(S(=O)(=O)N(C)Cc2ccco2)s1`?
Giardia FBPA inh: -24%; AmpC no deterg: -31%; Sm TGR block: 3.2µM*; AmpC detergent: -8%; RE007 growth inh: -3%

How did COc1ccc(NC(=O)CN2CCCN(S(=O)(=O)c3ccc(F)cc3)CC2)c(OC)c1 do in these assays?
Giardia FBPA inh: -2%; AmpC no deterg: 96%; Sm TGR block: -17%; AmpC detergent: 5%; RE007 growth inh: 6%

Results for O=C(CCl)N(Cc1ccccc1)c1ccccc1 ?
Giardia FBPA inh: -1%; AmpC no deterg: -29%; Sm TGR block: 5µM*; AmpC detergent: inconclusive; RE007 growth inh: 10%

Results for O=C(c1cc2ccccc2o1)N(Cc1ccco1)Cc1cccs1 ?
AmpC no deterg: -37%; Sm TGR block: 32µM*; AmpC detergent: inconclusive; RE007 growth inh: -8%

What do the screens show for `O=C1C2C3CCCC3=C3CCCC3C2C(=O)N1c1ccc(Cl)cc1` (centres undefined)?
Giardia FBPA inh: 0%; AmpC no deterg: inconclusive; Sm TGR block: inconclusive; AmpC detergent: inconclusive; RE007 growth inh: -15%

Results for CC1CC(C)CN(S(=O)(=O)N2CCCC(C(=O)NC3CCCCC3)C2)C1 (centres undefined) ?
Giardia FBPA inh: -9%; AmpC no deterg: -12%; Sm TGR block: -1%; AmpC detergent: inconclusive; RE007 growth inh: 0%

How did O=C(C1=C[C@@H](c2ccc(C(F)(F)F)cc2)C[C@@H](OCCCCO)O1)N1CCN(Cc2ccccc2)CC1 do in these assays?
Giardia FBPA inh: -6%; AmpC no deterg: 208%; Sm TGR block: inconclusive; AmpC detergent: 0%; RE007 growth inh: -4%

Results for CCOC(=O)CS(=O)(=O)c1nc(-c2ccccc2)cc(C(F)(F)F)n1 ?
Giardia FBPA inh: 10%; AmpC no deterg: -2%; Sm TGR block: inconclusive; AmpC detergent: -7%; RE007 growth inh: inconclusive

Results for CC(=O)c1cc(NC(=O)c2ccccc2)c(=O)oc1C ?
Giardia FBPA inh: 1%; AmpC no deterg: -21%; Sm TGR block: 35µM*; AmpC detergent: -5%; RE007 growth inh: -5%

How did Cc1ccc(-n2ncc(C(=O)N3CCN(c4cccc(C)c4)C(C)C3)c2C2CCN(C(=O)OC(C)(C)C)CC2)cc1 (centres undefined) do in these assays?
Sm TGR block: -11%; AmpC detergent: 0%

What do the screens show for `O=C(COC(=O)c1ccc(S(=O)(=O)N2CCCC2)cc1)NCc1ccco1`?
Giardia FBPA inh: 6%; AmpC no deterg: -7%; Sm TGR block: 40µM*; AmpC detergent: 0%; RE007 growth inh: -8%

Results for O=C(NCc1ccco1)c1ccc(-c2ccc(Cl)cc2)o1 ?
Giardia FBPA inh: -8%; AmpC no deterg: -38%; Sm TGR block: -9%; AmpC detergent: 4%; RE007 growth inh: -9%

What do the screens show for `CCC(=O)Nc1cccc(-n2nnnc2SCC(=O)N(C(C)C)C(C)C)c1`?
Giardia FBPA inh: -1%; AmpC no deterg: 2%; Sm TGR block: 30%; AmpC detergent: 3%; RE007 growth inh: 1%

How did NC(=O)c1c(NC(=O)C2CC=CCC2C(=O)O)sc2c1CCCCC2 (centres undefined) do in these assays?
Giardia FBPA inh: 0%; AmpC no deterg: -42%; Sm TGR block: 50µM*; AmpC detergent: -3%; RE007 growth inh: -14%

Screening results as filed in PubChem BioAssay.
